This note sets out measurements from the OligoGym collection.
Further: reference of the scale not given here.

For the first assay, the target named is GALT. In words: pooled miR-30 sensor sort-seq; sequence = guide strand. The note with it: shRNA.
For TTTTCAAAGATCTGCACCCAAG, the sensor-assay potency score (higher = more potent) was -1.61.

In the case of TAGCCAACCATGAATTTCCGGA, the sensor-assay potency score (higher = more potent) was -0.189.

On to TAATTCAGCAAGACTGTTGAAA, for which the sensor-assay potency score (higher = more potent) amounted to 0.0574.

The next assay has as its target GAPDH. The assay is described as above. The note with it: shRNA.
Turning to AACATGTAAACCATGTAGTTGA, the sensor-assay potency score (higher = more potent) was -0.65.

Consider TTGACAAAGTGGTCGTTGAGGG, for which the sensor-assay potency score (higher = more potent) is -0.52.

As to TGGAACATGTAAACCATGTAGT, the sensor-assay potency score (higher = more potent) is -0.878.

In the case of TTGGCAGGTTTTTCTAGACGGC, the sensor-assay potency score (higher = more potent) is -0.926.

In the case of TTGAGGTCAATGAAGGGGTCAT, the sensor-assay potency score (higher = more potent) is -0.473.

TTGATGGCAACAATATCCACTT: the sensor-assay potency score (higher = more potent) is -0.344.

For the sequence TCGCTGTTGAAGTCAGAGGAGA, the sensor-assay potency score (higher = more potent) is -1.53.

As to AATTCGTTGTCATACCAGGAAA, the sensor-assay potency score (higher = more potent) is -1.59.

Consider TATTGGAACATGTAAACCATGT, for which the sensor-assay potency score (higher = more potent) is -0.597.

TGAGCTTGACAAAGTGGTCGTT yielded a sensor-assay potency score (higher = more potent) of 0.19.

In turn, TGTTGTCATACTTCTCATGGTT registered a sensor-assay potency score (higher = more potent) of 0.0358.

Regarding TTGTCATGGATGACCTTGGCCA, the sensor-assay potency score (higher = more potent) was -0.37.

For the sequence ATGAGCTTGACAAAGTGGTCGT, the sensor-assay potency score (higher = more potent) worked out at 0.0447.

In the case of ATTGATGACAAGCTTCCCGTTC, the sensor-assay potency score (higher = more potent) is -0.354.

In the case of ATATTGGAACATGTAAACCATG, the sensor-assay potency score (higher = more potent) is -1.54.

TTGATGACAAGCTTCCCGTTCT: the sensor-assay potency score (higher = more potent) is 0.0762.

As to TTGGAACATGTAAACCATGTAG, the sensor-assay potency score (higher = more potent) is -0.273.

Regarding TTGCTGTAGCCAAATTCGTTGT, the sensor-assay potency score (higher = more potent) is -1.2.

As to TTTTTCTAGACGGCAGGTCAGG, the sensor-assay potency score (higher = more potent) is -1.01.

In the case of ATTTCCATTGATGACAAGCTTC, the sensor-assay potency score (higher = more potent) was -1.07.

As to TTCTCAGCCTTGACGGTGCCAT, the sensor-assay potency score (higher = more potent) was -0.93.

Turning to TAGTTGAGGTCAATGAAGGGGT, the sensor-assay potency score (higher = more potent) was -0.233.

As to TAAACCATGTAGTTGAGGTCAA, the sensor-assay potency score (higher = more potent) came to 0.434.

On to ATTGATGGCAACAATATCCACT, for which the sensor-assay potency score (higher = more potent) is -0.562.

The next assay deals with GATA4. The description is as above. The note with it: shRNA.
Regarding TTTATTCAGGTTCTTGGGCTTC, the sensor-assay potency score (higher = more potent) is -0.422.

On to TTCTGAGAAGTCGTCAAACATA, for which the sensor-assay potency score (higher = more potent) was -1.72.

Turning to TCGTCAAACATATCGAGATTGG, the sensor-assay potency score (higher = more potent) is -0.878.

On to TGGAGCTTCATGTAGAGGCCGC, for which the sensor-assay potency score (higher = more potent) was -0.527.

On to TGACACACTCTCTGCCTTCTGA, for which the sensor-assay potency score (higher = more potent) is -0.406.

For the sequence TTCTGTTGTGTTGTGTTTGTTT, the sensor-assay potency score (higher = more potent) was -0.142.

As for TTGCTGGAAGCACCGCTGGCGG, the sensor-assay potency score (higher = more potent) was -1.56.

As for TAAAACAGAATCTTGGTTCAAA, the sensor-assay potency score (higher = more potent) turned out to be 0.268.

For the sequence TTTGCTATCCTCCAAGTCCCAG, the sensor-assay potency score (higher = more potent) was -0.913.

For TTAGATTTATTCAGGTTCTTGG, the sensor-assay potency score (higher = more potent) is -0.334.

As to TTGTTCTGGAGTCATTACCAGG, the sensor-assay potency score (higher = more potent) was -1.25.

In turn, TCGACTTCAAGTTTCTTCCCAG had a sensor-assay potency score (higher = more potent) of 0.0228.

Regarding TCAAACATATCGAGATTGGGGT, the sensor-assay potency score (higher = more potent) is 0.14.
